For five compounds, Potency results are on record in PubChem BioAssay AID720524 (National Center for Advancing Translational Sciences (NCATS), 2013).

The structures appear in SMILES notation. Hit rate of the full screen: of about 1,400 compounds, about 1,000 (71%) were called active. Not shown: some 12% with an inconclusive outcome. Calls come from the whole dose curve; as a rule, active = well fitted inhibition curve with a large enough effect; inconclusive = small, poorly fitted or top-dose-only effect; inactive = no such curve, though single readings can be large or run the other way. The set was probably picked from earlier hits. The list is a sample of the results.
Potency is the fitted concentration of half-maximal effect.

The experiment can be described thus: Nrf2 qHTS screen for inhibitors: Nrf2 A549 ARE-Fluc Confirmation Assay for Hit Validation. Note: nearly all actives have a fitted effect of over 65% in size. The settings on record: A549 ARE-firefly luciferase reporter, luminescence. From the text: Nrf2 is a transcription factor that maintains cellular redox homoestasis and protects cells from xenobiotics. Nrf2 binds to the antioxidant response element (ARE) to induce gene expression of a broad spectrum of genes that encode for antioxidants. […] Finding a small molecule that act as an inhibitor of Nrf2 function would represent a novel therapeutic target that could lead to improvement in survival of patients undergoing chemo- and/or radio- therapy.
In collaboration with the Biswal laboratory, a cell based, luminescence assay (BugLite) was developed to detect the Nrf2 activity using the A549 ARE_Fluc cells (AID 493153). This assay was coupled with a fluorescence based (CellTiter Fluor) cytotoxicity assay to identify and exclude toxic compounds. This coupled assay was used to evaluate selected compounds for hit validation. The data herein is the result of the BugLite assay where decrease in luminescence signal = inhibition of Nrf2 activation. Inhibition is the desired outcome for this assay.
NIH Chemical Genomics Center [NCGC]
NIH Molecular Libraries Probe Centers Network [MLPCN]
Assay Submitter (PI): Shyam Biswal, Johns Hopkins University
[1] Shibata T., et al., Genetic alteration of Keap1 confers constitutive Nrf2 activation and resistance to chemotherapy in gallbladder cancer. Gastroenterology, 2008.
[2] Sjoblom T., et al., The consensus coding sequences of human breast and colorectal cancers. Science, 2006.
Five uL of cell suspension was dispensed into 1536-well white TC-treated plate using the Kalypsys dispenser to achieve a density of 5000 cells/well in all columns except column 1. The plates were incubated at 37deg C at 5% CO2 for 2 hours before 23 nL of compounds were added with the Kalypsys pin tool equipped with a 1,536-pin array. The control compounds Budesonide and Staurosporine were added at a concentration of 2mM. Budesonide was also added as a 1:10 titration, starting at 200uM, to achieve the dose-response control signal. The plates were incubated for 18-24 hour at 37deg C, 5% CO2 followed by a 5ul addition of 5% FBS OPTI-MEM growing media in column 1 as negative control. One microliter of 5x CellTiter Fluor (Promega) was added to each well and the assay plates were incubated at 37deg C, 5% CO2 for 30 minutes. The fluorescence signal was read using the PerkinElmer ViewLux plate reader (Ex = 405 nm /Em = 525 nm) for a 3 second exposure. After the signal was taken, 3 uL of 3x BugLite was dispensed into all wells. The plates were then incubated at room temperature for 15 minutes. A second ViewLux read (40 sec exposure) was performed to detect the luminescence signal. Cytotoxicity was assessed through the first fluorescent read while biochemical activity against Nrf2 was measured in the luminescent read. The data was normalized to the positive and negative controls.
As for `CC[C@H]1CN2CCc3cc(OC)c(OC)cc3[C@@H]2C[C@@H]1C[C@H]1NCCc2cc(OC)c(OC)cc21`, the Potency is 146 nM (active).

For `c1ccc2c(c1)[I+]c1ccccc1-2`, the Potency was 206 nM (active).

With `C[C@]12CC[C@H](O)C[C@H]1CC[C@@H]1C2CC[C@]2(C)[C@@H](C3=CC(=O)OC3)[C@@H](O)C[C@]12O` (stereo not given in full), the Potency was 1640 nM (active).

Take `COC1C(O)C(C)OC(OC2CCC3(C=O)C(CCC4C3CCC3(C)C(C5=CC(=O)OC5)CCC43O)C2)C1O` (stereo not given): the Potency is 11.6 nM (active).

Regarding `CCC(C)(O)C(=O)OC1C(=O)OC2CC3C(C)=CC(=O)C(O)C3(C)C3C4(O)OCC23C1C(C)C4O` (stereo not given), the Potency is 580 nM (active).
